rCAG binder: binders of r(CAG) RNA repeats, primary screen, biochemical, fluorescence; r(CAG) RNA repeat, TO-PRO-1 dye displacement fluorescence; inhibition, % at 3 µM; 1.3% of 370,000 active;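 active = inhibition above the plate cutoff, the mean of all test compounds on that plate plus 3 SD, cut at about 35% in these data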;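 note: 0% = DMSO alone and 100% = 100 µM mitoxantrone as full dye displacement; higher means more dye released from RNA so lower well fluorescence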
MPTP inh: mitochondrial permeability transition pore inhibitors, primary screen, biochemical, isolated mouse mitochondria, absorbance. inhibition, % at 10 µM. AID 602449, 2012. 1.4% of 360,000 active. Ca2+ swelling absorbance, 30 min;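 active = inhibition of 50% or more, scaled per plate between neutral and stimulator controls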;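 note: 0% = DMSO wells given calcium and 100% = 1 mM EGTA wells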
NR3A LBD binder: binders of NR3A ligand-binding domain, primary screen, biophysical, differential scanning fluorimetry, uHTS. Glutamate receptor ionotropic, NMDA 3A (GRIN3A) ligand-binding domain. NR3A LBD differential scanning fluorimetry, Tm shift; 0% = protein alone, 100% = glycine-bound protein. Tm shift relative to glycine control, % at 25 µM. 2.5% of 340,000 active;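 active = melting temperature shift of at least 10% of the positive control shift, at one fixed dose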
Myeloid diff MLP: induction of myeloid progenitor differentiation, primary screen, cell-based, flow cytometry, MLPCN library | ER-HoxA9 myeloid progenitors, lysozyme-GFP differentiation | calls only at 10 µM | 1% of 360,000 active | AID 624256, 2012;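 active = normalized GFP-positive differentiation at or above the plate's own cutoff, the solvent-only control mean plus 3 SD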;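 note: cells exposed to compound for four days before flow analysis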
FAS TE block: FAS thioesterase domain inhibitors, primary screen, biochemical, fluorescence intensity, uHTS; 0.67% of 360,000 active; Fatty acid synthase (Homo sapiens), P49327; inhibition, % at 15 µM; AID 602261, 2012; recombinant FAS-TE, OMFH fluorogenic substrate, fluorescence endpoint;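 active = compounds whose normalised, plate-corrected inhibition of enzyme fluorescence in the single-dose primary screen is 50% or more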;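 note: 0% = DMSO with enzyme and 100% = substrate without enzyme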
Myeloid diff: inducers of myeloid progenitor differentiation, confirmation, cell-based, GFP/Mac1 flow cytometry, cherry pick 01; 2% of 2,300 active; calls only; shares compounds with Myeloid diff MLP; ER-HoxA9 myeloid progenitors, GFP/Mac1 double-positive flow;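 active = share of green or green-and-red cells above 9 and 9% in run 1 or 4 and 3% in run 2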
GFP autofluor: flagged as fluorescent in myeloid differentiation counter-screen. shares compounds with Myeloid diff MLP. ER-HoxA9 myeloid progenitors, no estrogen, GFP autofluorescence flow cytometry; vehicle wells 0%, positive control 100%. fluorescence response, % (no concentration beside the values). 7.4% of 2,300 active;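 active = over 5% cells positive for green fluorescent reporter, or over 2% positive for both it and APC stain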;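 note: range taken on the double positive population between DMSO and positive control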
* = called active by the depositor; i = inactive; ? = inconclusive; . = not tested or not shown; + = active, no number. Shown are actives, neighbours in structure and some others; about 5.7% of the full set was active somewhere.

SMILES | rCAG binder | MPTP inh | NR3A LBD binder | Myeloid diff MLP | FAS TE block | Myeloid diff | GFP autofluor
Nc1nc(NCc2ccco2)nc(Nc2ccc(F)cc2)c1[N+](=O)[O-] | 2 | 6 | 5 | i | 6 | . | .
COc1ccc(CCNC(=O)c2nn(C)cc2Cl)cc1 | -3 | -1 | -5 | + | -4 | i | 0
O=C(OC12CCCN(C1)/C(=C/c1cccc(Cl)c1)C2)C1CCCC1 (centres undefined) | 3 | . | . | . | . | . | .
OCC[C@H]1C[C@H](O)[C@@H](O)[C@@]2(OCCCc3ccccc32)O1 | 4 | -1 | -3 | + | -4 | i | 0
Cc1ccccc1Cn1cc(COC(=O)N(C)Cc2ccccc2)nn1 | 1 | . | . | . | . | . | .
Cc1ccc(C(=O)CCC(=O)OCC(=O)Nc2ccccc2SCC#N)cc1 | 18 | -2 | 0 | + | -6 | i | 89*
Cc1c(Cl)cccc1NC(=S)NC(=O)c1ccccc1 | 2 | 0 | . | i | 16 | . | .
COc1ccc(-n2c(N)c(C(=O)NCc3ccco3)c3nc4ccccc4nc32)cc1OC | 9 | 0 | 1 | + | 5 | i | 0
CN1/C(=C\C(=O)c2cccc(S(=O)(=O)N3CCCCC3)c2)C(C)(C)c2ccccc21 | 0 | 2 | -1 | i | 5 | . | .
Nc1nonc1-n1nnc(C(=O)N/N=C/c2ccc(O)cc2)c1COc1ccc(F)cc1 | 14 | 2 | 4 | i | 3 | . | .
O=C1C/C(=C\c2c(F)cccc2Cl)N2CCC1CC2 | 0 | 0 | -4 | i | -5 | . | .
COc1cc(NC(=O)N[C@H](C(=O)O)C(C)C)cc(OC)c1 | 2 | -1 | -1 | + | -12 | i | 0
CCCCOC(=O)C(C#N)c1nc2ccccc2nc1N1CCN(Cc2ccc3c(c2)OCO3)CC1 (centres undefined) | 1 | 2 | 1 | + | 26 | i | 0
C[n+]1c(-c2ccccc2)cc2c(=Cc3ccccc3)c3ccccc3n21 | 10 | -5 | -6 | ? | 20 | . | .
N#CC1(NC(=O)COC(=O)Cn2[nH]c(=O)c3ccccc3c2=O)CCCCC1 | 0 | 0 | 1 | i | -5 | . | .
Cc1ccc(-n2nnnc2CNC(=O)c2ccc([N+](=O)[O-])o2)cc1C | 2 | -1 | 0 | + | 1 | i | 0
COC(=O)[C@]12C[C@H](CC(=O)N3CCOCC3)C(=O)N(Cc3ccco3)C1=C[C@H](C1CCCC1)O[C@@H]2C | -1 | . | . | . | . | . | .
COC(=O)[C@@]12C[C@@H](CC(=O)N3CCSCC3)C(=O)N(Cc3ccco3)C1=CCC(C)(C)C2 | 0 | -1 | . | i | . | . | .
CCc1cc(Cn2nc(-c3ccccc3)cc2C(=O)NCc2ccc(C)cc2)on1 | -4 | 2 | -2 | i | 32 | . | .
CC(C)c1nc(CNC(=O)CC2C(=O)NCCN2Cc2ccccc2)cs1 (centres undefined) | 5 | -1 | . | i | -13 | i | 0
CC(CO)(CO)NC(=O)c1ccc(C#Cc2cccc(F)c2)cn1 | 2 | . | . | . | . | . | .
Cc1cnc(NC(=O)c2cc3c(C)nn(-c4ccccc4)c3s2)s1 | 7 | 2 | -2 | i | -2 | . | .
CC[C@]12c3[nH]c4ccc(Cl)cc4c3CCN1C(=O)[C@@H](CC(=O)NCCc1ccccn1)C[C@@H]2C(=O)N1CCN(C(=O)C2CC2)CC1 | 1 | -1 | 0 | i | -2 | i | 0
Cc1cc(C)cc(NC(=S)NCC2CCCO2)c1 (centres undefined) | 0 | -1 | -2 | i | -3 | i | 0
Cc1ccccc1NC(=O)CSCc1nc(N)nc(Nc2ccccc2C)n1 | -2 | -1 | 0 | i | 0 | . | .
